Results filed as inconclusive are left out. Calls of active or inactive are those of the source. Unless noted, calls come from the whole dose curve; as a rule, active = well fitted curve in the direction sought with a large enough effect in the repeat runs; inconclusive = weak or mixed curves; inactive = no such curve, though single readings can be large; an effect the other way counts as inactive or inconclusive.
Assays:
[1] = qHTS assay to identify small molecule agonists of the estrogen receptor alpha (ER-alpha) signaling pathway in the presence of an antagonist - cell viability counter screen (AID 1259386);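 note: series mostly up to about 92 µM; cells exposed to compounds for 22 h at 37 °C before the viability read; nearly all actives have a fitted effect of over 30% in size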
Outline: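 ICI-182,780 at 10.0nM final accompanies the compound titration (15 concentrations, 22hr, 37C) on VM7Luc4E2 cells. The CellTiter-Fluor fluorescence readout runs in the same wells as the luciferase assay.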

[2] = target: Progesterone receptor (Homo sapiens) (UniProt P06401); experiment: qHTS assay to identify small molecule agonists of the progesterone receptor (PR) signaling pathway (AID 1346784; calls by dose curve; note: nearly all actives have a fitted effect of over 30% in size)
Outline: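 Beta-lactamase reporter read-out: after 16 hr compound treatment at 37C and a further 2 hr at room temperature with LiveBLAzer B/G FRET substrate, fluorescence was measured in PR-UAS-bla HEK 293T cells grown in 2% charcoal-stripped serum.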

[3] = target: Progesterone receptor (Homo sapiens) (UniProt P06401); experiment: qHTS assay to identify small molecule antagonists of the progesterone receptor (PR) signaling pathway (AID 1346795; active = well fitted inhibition curve with a large enough effect in the signal ratio in the repeat runs, not every such curve was filed as active; the % refers to the signal ratio)
Outline: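 Read-out is fluorescence from the LiveBLAzer B/G FRET substrate, cleaved by a UAS-controlled beta-lactamase in PR-UAS-bla HEK293T cells after 16 hr exposure to compound plus 1 nM promegestone (final), followed by 2 hr at room temperature.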

[4] = qHTS assay to identify small molecule antagonists of the progesterone receptor (PR) signaling pathway - cell viability counter screen (AID 1346798);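 note: HEK293T PR-UAS-bla cells stimulated with the agonist R5020; series mostly up to about 92 µM; nearly all actives have a fitted effect of over 50% in size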
Outline: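 HEK293T PR-UAS-bla, 2% charcoal-stripped FBS; 4 hr pre-plate; cpd + R5020, 16 h 37C; LiveBLAzer read first; then CellTiter-Glo 30 min RT, luminescence.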

[5] = qHTS assay to identify small molecule agonists of the progesterone receptor (PR) signaling pathway - cell viability counter screen (AID 1346799; calls by dose curve; note: nearly all actives have a fitted effect of over 45% in size)
Outline: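 Luminescence from CellTiter-Glo, added after the beta-lactamase FRET read in the same wells, gave cytotoxicity in PR-UAS-bla HEK293T cells treated with compounds for 16 hr at 37C.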

[6] = qHTS assay to identify small molecule antagonists of the TGF-beta/Smad signaling pathway - cell viability counter screen (AID 1346824); note: nearly all actives have a fitted effect of over 50% in size
Outline: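 Cytotoxicity counter-screen run in the same wells as the beta-lactamase Smad reporter read: CellTiter-Glo luminescence after 30 min at room temperature. HEK 293T SBE-bla cells had 5 hr compound exposure at 37 C with TGF-beta1 (0.25 ng/mL stock).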

[7] = qHTS assay to identify small molecule agonists of the TGF-beta/Smad signaling pathway (AID 1346859; active = well fitted activation curve with a large enough effect in the signal ratio in the repeat runs, not every such curve was filed as active; the % refers to the signal ratio; note: series mostly up to about 77 µM)
Outline: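 SBE-bla HEK 293T, 4,000 cells/well, plated o/n; cpd in DMSO, 5 hr, 37 C/5% CO2; B/G FRET substrate 2 hr RT; ex 405, em 460/530 nm.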

[8] = target: Thyrotropin-releasing hormone receptor (Homo sapiens) (UniProt P34981); experiment: qHTS assay to identify small molecule antagonists of the thyrotropin-releasing hormone receptor (TRHR) signaling pathway (AID 1346877; active = well fitted inhibition curve with a large enough effect in the repeat runs, not every such curve was filed as active; note: series mostly up to about 51 µM)
Outline: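 Screening used HEK293 cells engineered with TRHR, with a brief 5 min room-temperature compound exposure preceding addition of TRH to 1 nM. The read-out was kinetic calcium-dye fluorescence, concentration-response from 15 doses in triplicate.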

[9] = target: Thyrotropin-releasing hormone receptor (Homo sapiens) (UniProt P34981); experiment: qHTS assay to identify small molecule agonists of the thyrotropin-releasing hormone receptor (TRHR) signaling pathway (AID 1346891; calls by dose curve; note: series mostly up to about 58 µM)
Outline: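 Intracellular calcium rise, read as fluorescence every second for 3 min, served as the agonist signal in dye-loaded HEK293 cells expressing TRHR; each compound ran at 15 concentrations in triplicate.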

[10] = Human pregnane X receptor (PXR) small molecule agonists, qHTS cell viability counter screen (AID 1346977); note: nearly all actives have a fitted effect of over 50% in size
Outline: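 PXR-Luc HepG2, 2,000 cells/well, 5% charcoal-stripped FBS; 5hr settle; cpd 24hr, 37C/5% CO2; CellTiter-Fluor at 23hr, read 1hr later (fluorescence).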

[11] = Caspase-3/7 induction in HepG2 cells by small molecules, qHTS assay (AID 1346978); note: nearly all actives have a fitted effect of over 15% in size
Outline: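 Caspase-3/7 induction was measured by Caspase-Glo 3/7 luminescence (30 min, room temperature) after a 17 hr compound exposure of wild-type HepG2 cells seeded at 2,000 per well and pre-incubated 5 hr.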

[12] = Caspase-3/7 induction in CHO-K1 cells by small molecules, qHTS cell viability counter screen (AID 1346979); note: nearly all actives have a fitted effect of over 35% in size
Outline: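 Cells (CHO-K1, wild type) are plated at 1,500 per well and incubated 5hr. Test compounds in DMSO are then pinned in, followed by 16hr at 37C and 5% CO2. Viability is read by CellTiter-Fluor fluorescence after 1hr.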

[13] = Caspase-3/7 induction in CHO-K1 cells by small molecules, qHTS assay (AID 1346980); note: nearly all actives have a fitted effect of over 15% in size
Outline: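 Luminescent Caspase-Glo 3/7 read (30min, room temperature) quantified apoptosis induction. Cells were wild-type CHO-K1, treated with compound for 17hr at 37 C and 5% CO2.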

[14] = Caspase-3/7 induction in HepG2 cells by small molecules, qHTS cell viability counter screen (AID 1346981); note: series mostly up to about 92 µM; nearly all actives have a fitted effect of over 30% in size
Outline: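 Multiplexed with the caspase-3/7 assay: HepG2 cells, 16 hr compound treatment, CellTiter-Fluor viability detection by fluorescence.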

[15] = target: Nuclear receptor subfamily 1 group I member 2 (Homo sapiens) (UniProt O75469); experiment: Human pregnane X receptor (PXR) small molecule agonists, qHTS assay (AID 1346982); note: nearly all actives have a fitted effect of over 35% in size; note: potency is the fitted concentration of half-maximal effect
Outline: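 We seeded PXR-Luc HepG2 cells in assay medium containing 5% charcoal-stripped FBS, added compounds 5 hr later, incubated 24 hr, and read luminescence with ONE-Glo reagent.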

[16] = target: Cytochrome P450 2D6 (Homo sapiens) (UniProt P10635); experiment: Cytochrome P450 Family 2 Subfamily D Member 6 (CYP2D6) small molecule antagonists: luciferase reporter qHTS assay (AID 1671196); note: nearly all actives have a fitted effect of over 50% in size; note: potency is the fitted concentration of half-maximal effect; for activity change, negative = inhibition: series mostly up to about 120 µM
Outline: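 Luminescence (RLU), read 20 min after detection reagent, indicated CYP2D6 conversion of proluciferin to luciferin during a 1 h NADPH-dependent reaction at room temperature.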

[17] = target: Nuclear receptor subfamily 1 group I member 2 (Rattus norvegicus) (UniProt Q9R1A7); experiment: Rat pregnane X receptor (rPXR) activation by small molecules, qHTS assay (AID 1346983); details: rPXR luciferase reporter cells, One-Glo luminescence, 24 h; max activation: hits give high values; note: nearly all actives have a fitted effect of over 20% in size
Outline: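 Luminescent readout (One-Glo luciferase, 30 min room temperature) followed 24 hr compound treatment at 37 C of rPXR cells plated 2,000 per well and preincubated 5hr; qHTS format with compounds delivered in DMSO.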

[18] = target: Nuclear receptor subfamily 1 group I member 2 (Homo sapiens) (UniProt O75469); experiment: CYP3A4 induction through human pregnane X receptor (PXR) by small molecules, qHTS assay (AID 1346984); note: nearly all actives have a fitted effect of over 40% in size
Outline: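 qHTS, concentration-response format: HepG2 DPX-2 line, PXR/CYP3A4-luc. Exposure 24 h, 37C. Substrate Luciferin-IPA 3uM final, 3 h. Detection One-Glo, 30 min RT.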

[19] = target: Nuclear receptor subfamily 1 group I member 2 (Homo sapiens) (UniProt O75469); experiment: Human pregnane X receptor (PXR) activation by small molecules, qHTS assay (AID 1346985); note: nearly all actives have a fitted effect of over 40% in size
Outline: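 DPX-2 cells (HepG2 co-transfected with a PXR response element and a CYP3A4-promoter luciferase construct) were seeded at 2,000 per well, rested 5 hr at 37C, then exposed to DMSO-dissolved compounds for 24 hr. Activation was read as luciferase luminescence.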

[20] = qHTS assay to identify small molecule agonists of the TGF-beta/Smad signaling pathway - cell viability counter screen (AID 1346829); note: top concentration of the series differs between compounds; nearly all actives have a fitted effect of over 45% in size
Outline: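 Tox21 qHTS format: SBE-bla HEK 293T cells treated with DMSO-dissolved compounds for 5 hr; CellTiter-Glo luminescence after 30 min at room temperature.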
% is set by controls: 0 for no effect and ±100 for the full control effect.

Nuclear receptor subfamily 1 group I member 2 (Homo sapiens), sequence (O75469 whole entry, looked up): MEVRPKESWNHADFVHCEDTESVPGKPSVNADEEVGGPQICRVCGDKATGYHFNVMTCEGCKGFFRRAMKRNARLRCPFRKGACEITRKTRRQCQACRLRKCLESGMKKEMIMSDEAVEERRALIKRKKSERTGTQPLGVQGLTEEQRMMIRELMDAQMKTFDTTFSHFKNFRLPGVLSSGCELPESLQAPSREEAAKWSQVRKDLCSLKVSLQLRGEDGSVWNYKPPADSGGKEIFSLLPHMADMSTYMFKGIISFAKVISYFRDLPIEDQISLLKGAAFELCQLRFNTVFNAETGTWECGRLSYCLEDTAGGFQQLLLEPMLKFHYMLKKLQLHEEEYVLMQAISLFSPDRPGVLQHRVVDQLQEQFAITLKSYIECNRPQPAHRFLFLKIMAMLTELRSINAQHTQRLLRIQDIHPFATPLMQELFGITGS
Thyrotropin-releasing hormone receptor (Homo sapiens), sequence (P34981 whole entry, looked up): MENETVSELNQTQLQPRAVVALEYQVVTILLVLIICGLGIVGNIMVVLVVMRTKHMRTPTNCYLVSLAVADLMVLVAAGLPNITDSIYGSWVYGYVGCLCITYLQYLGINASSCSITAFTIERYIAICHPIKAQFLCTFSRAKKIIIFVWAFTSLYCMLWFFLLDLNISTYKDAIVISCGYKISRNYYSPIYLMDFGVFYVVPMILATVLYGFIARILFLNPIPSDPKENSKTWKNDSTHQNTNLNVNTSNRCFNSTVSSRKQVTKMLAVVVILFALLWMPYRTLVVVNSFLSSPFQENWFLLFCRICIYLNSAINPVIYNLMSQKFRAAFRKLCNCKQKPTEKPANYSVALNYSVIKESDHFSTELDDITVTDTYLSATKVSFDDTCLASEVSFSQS
Progesterone receptor (Homo sapiens), sequence (P06401 whole entry, looked up): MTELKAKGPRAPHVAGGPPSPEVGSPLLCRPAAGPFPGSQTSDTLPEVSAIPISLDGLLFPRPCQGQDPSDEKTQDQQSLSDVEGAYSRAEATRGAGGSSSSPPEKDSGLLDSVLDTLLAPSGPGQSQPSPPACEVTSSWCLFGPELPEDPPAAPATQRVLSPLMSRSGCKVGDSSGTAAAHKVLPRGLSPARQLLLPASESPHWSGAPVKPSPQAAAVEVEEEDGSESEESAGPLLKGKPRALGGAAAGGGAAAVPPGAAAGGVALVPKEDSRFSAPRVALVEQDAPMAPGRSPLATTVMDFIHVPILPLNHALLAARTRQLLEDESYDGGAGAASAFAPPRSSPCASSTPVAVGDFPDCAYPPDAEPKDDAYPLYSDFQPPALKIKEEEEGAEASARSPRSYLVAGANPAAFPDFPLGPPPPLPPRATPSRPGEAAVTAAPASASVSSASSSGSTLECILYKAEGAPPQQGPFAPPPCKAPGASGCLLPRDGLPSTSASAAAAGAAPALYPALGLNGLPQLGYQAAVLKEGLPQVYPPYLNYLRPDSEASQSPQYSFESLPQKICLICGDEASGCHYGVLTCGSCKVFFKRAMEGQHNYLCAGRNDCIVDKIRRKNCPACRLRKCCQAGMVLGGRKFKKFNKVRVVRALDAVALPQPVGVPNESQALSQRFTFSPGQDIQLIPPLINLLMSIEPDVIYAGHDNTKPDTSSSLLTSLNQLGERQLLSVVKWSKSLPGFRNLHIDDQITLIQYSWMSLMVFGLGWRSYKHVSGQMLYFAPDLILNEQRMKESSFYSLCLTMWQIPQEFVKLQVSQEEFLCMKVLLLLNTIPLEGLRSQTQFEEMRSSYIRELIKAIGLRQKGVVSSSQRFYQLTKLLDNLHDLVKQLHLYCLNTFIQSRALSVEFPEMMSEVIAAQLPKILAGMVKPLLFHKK
Cytochrome P450 2D6 (Homo sapiens), sequence (P10635 whole entry, looked up): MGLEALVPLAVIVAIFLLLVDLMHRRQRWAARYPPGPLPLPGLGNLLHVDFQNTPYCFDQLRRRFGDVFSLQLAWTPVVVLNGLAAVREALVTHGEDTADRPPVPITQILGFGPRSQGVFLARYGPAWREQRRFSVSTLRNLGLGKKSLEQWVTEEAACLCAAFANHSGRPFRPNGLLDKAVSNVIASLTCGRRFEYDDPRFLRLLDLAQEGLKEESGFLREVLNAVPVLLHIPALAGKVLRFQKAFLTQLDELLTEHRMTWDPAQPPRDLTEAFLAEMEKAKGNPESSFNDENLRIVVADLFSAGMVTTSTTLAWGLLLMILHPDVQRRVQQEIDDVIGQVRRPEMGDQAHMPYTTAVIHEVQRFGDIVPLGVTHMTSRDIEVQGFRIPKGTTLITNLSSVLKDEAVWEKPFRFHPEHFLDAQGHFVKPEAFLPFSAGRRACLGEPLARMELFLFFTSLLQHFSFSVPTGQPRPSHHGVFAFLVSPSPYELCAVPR
Nuclear receptor subfamily 1 group I member 2 (Rattus norvegicus), sequence (Q9R1A7 whole entry, looked up): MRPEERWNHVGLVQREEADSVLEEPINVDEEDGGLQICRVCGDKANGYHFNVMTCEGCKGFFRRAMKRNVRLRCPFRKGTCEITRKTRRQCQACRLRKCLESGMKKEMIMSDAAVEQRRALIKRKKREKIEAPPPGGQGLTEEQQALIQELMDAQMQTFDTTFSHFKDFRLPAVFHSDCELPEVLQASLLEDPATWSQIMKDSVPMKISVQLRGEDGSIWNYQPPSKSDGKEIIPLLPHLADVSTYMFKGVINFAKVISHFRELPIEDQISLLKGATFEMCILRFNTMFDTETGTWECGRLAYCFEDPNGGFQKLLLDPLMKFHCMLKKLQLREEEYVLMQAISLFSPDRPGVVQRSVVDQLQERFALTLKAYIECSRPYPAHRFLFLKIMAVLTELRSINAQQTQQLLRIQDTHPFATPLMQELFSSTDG

FC(F)(F)c1ccccc1
inactive: Potency [1] | Potency [2] | Potency [3] | Potency [4] | Potency [5] | outcome [6] | outcome [7] | outcome [8] | Potency [9] | Potency [10] | Potency [11] | Potency [12] | outcome [13] | Potency [14] | Potency [15] | Potency [16]

CCCNC(C)C(=O)Nc1c(C)csc1C(=O)OC (configuration not stated)
inactive: Potency [1] | Potency [2] | Potency [3] | Potency [4] | Potency [5] | outcome [6] | outcome [7] | Potency [10] | Potency [11] | Potency [12] | outcome [13] | Potency [14] | Potency [15] | max activation [17] -1.55% | Potency [18] | Potency [19] | Potency [16]

O=C(O)[C@@H]1CSCN1
inactive: Potency [1] | Potency [2] | Potency [3] | Potency [4] | Potency [5] | outcome [6] | outcome [20] | outcome [7] | Potency [11] | outcome [13] | Potency [14] | Potency [15] | max activation [17] 0.44% | Potency [18] | Potency [19]

Nc1ccc2ccccc2c1S(=O)(=O)O
active: Potency [15] 62.3 µM | Potency [16] 32.4 µM
inactive: Potency [1] | Potency [2] | Potency [3] | Potency [4] | Potency [5] | outcome [6] | outcome [7] | outcome [8] | Potency [9] | Potency [10] | Potency [11] | Potency [12] | outcome [13]

O=C1CCC(C2CCCCC2)CC1
inactive: Potency [1] | Potency [2] | Potency [3] | Potency [4] | outcome [6] | outcome [20] | outcome [7] | outcome [8] | Potency [9] | Potency [10] | Potency [11] | Potency [12] | outcome [13] | Potency [14] | Potency [16]

CC(C)CCCCCCc1ccc(OCCOCCO)cc1
inactive: Potency [1] | Potency [2] | Potency [3] | Potency [4] | Potency [5] | outcome [6] | outcome [20] | outcome [7] | Potency [10] | Potency [11] | Potency [12] | outcome [13] | Potency [14] | Potency [16]
active: Potency [15] 97.2 µM

COC(=O)c1ccc2cc(C(=O)OC)ccc2c1
inactive: activity change, negative = cytotoxicity [1] -3.99% [at 19 µM] | activation [2] 2.44% [at 19 µM] | activity change, negative = inhibition [3] -25.1% [at 18.9 µM] | Potency [4] | activity change, negative = cytotoxicity [5] -2.9% [at 19 µM] | viability change, negative = cytotoxic [6] 0.743% [at 15.8 µM] | activity change, negative = cytotoxicity [20] 8.9% [at 15.8 µM] | activation [7] 0.192% [at 15.8 µM] | activity change, negative = cytotoxicity [10] 6.1% [at 19 µM] | caspase activation [11] -5.84% [at 19 µM] | caspase-3/7 activation [13] -2.42% [at 19 µM] | activity change, negative = cytotoxicity [14] -0.603% [at 19 µM] | activation [15] 19.9% [at 19 µM] | activity change, negative = inhibition [16] -8.11% [at 23.6 µM]

Source: PubChem BioAssay (Tox21)
